From the supplement of paper PMC13380429

System: Vero E6 infected with SARS-CoV-2
Experiment: inhibition of SARS-CoV-2 cytopathic effect; higher = more antiviral protection, active = above 15
Conditions: 48 h

Measured: inhibition of SARS-CoV-2 cytopathic effect

CN1C(=O)N(c2cc(Cl)cc(Cl)c2)C(=O)[C@@]1(C)Cc1ccc(Br)cc1
inactive: 1 nM -0.07% | 8.33 nM -0.29% | 100 nM -0.15% | 833.33 nM -1.61% | 10000 nM -5.8%

NS(=O)(=O)OC[C@@H]1C[C@@H](n2ccc3c(N[C@H]4CCc5ccccc54)ncnc32)C[C@@H]1O [pevonedistat]
inactive: 1 nM 1.08% | 8.33 nM 1.45% | 100 nM 2.73% | 833.33 nM -1.35% | 10000 nM -9.75%

CN(Cc1cnc2nc(N)nc(N)c2n1)c1ccc(C(=O)N[C@@H](CCC(=O)O)C(=O)O)cc1 [methotrexate]
inactive: 1 nM -1.04% | 8.33 nM -0.21% | 100 nM -0.4% | 833.33 nM 2% | 10000 nM -1.41%

N#Cc1ccc(Cn2cncc2CN2CCN(c3cccc(Cl)c3)C(=O)C2)cc1
inactive: 1 nM 3.21% | 8.33 nM 3.01% | 100 nM 0.11% | 833.33 nM -2.48% | 10000 nM -1.12%

N#Cc1cc(-c2n[nH]c(-c3ccncc3)n2)ccn1 [topiroxostat]
inactive: 1 nM 0.4% | 8.33 nM 0.34% | 100 nM 3.87% | 833.33 nM -0.47% | 10000 nM 0.11%
